Rows were chosen to be rich in hits. Some 8.8% of all compounds tested hit in one or more screens of this group.
HT1080NT lethal – kills 2HG-producing HT-1080-NT fibrosarcoma cells; actives 1.6% (n = 360,000); HT-1080-NT fibrosarcoma viability, CellTiter-Glo ATP luminescence, 48 h; Potency, µM (titrated, usually from 46.1 µM), for inactives: at the top dose activity, negative = less viability, most hits filed as cytotoxic; AID 686970;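 further: NT is the 2HG producing partner of a matched IDH1 knockdown line; potency means the concentration at half of the fitted maximal effect; 0% = DMSO-treated cells and -100% = media-only wells without cells; nearly all actives have a fitted effect of over 55% in size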
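750 cells/well, RPMI + 5% FBS; 2 h settle, compound pin-transfer, 48 h at 37 degrees C. CellTiter-Glo 10 min RT, luminescence. Normalized to DMSO and media-only wells.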
KB-3-1 tox – KB-3-1 parental cell cytotoxicity. actives 1.4% (n = 400,000). Potency, µM (highest dose often 46.1 µM), most hits filed as cytotoxic. KB-3-1 viability, CellTiter-Glo ATP luminescence, 72 h; further: potency means the concentration at half of the fitted maximal effect; nearly all actives have a fitted effect of over 60% in size
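KB-3-1 cells, DMEM (no phenol red) + 10% FBS; compound by pin transfer, 72 h, 37 °C. Readout: CellTiter-Glo luminescence after 10 min. Data normalized, curve-fitted.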
HT1080 IDH1KD tx – kills HT-1080 cells with IDH1 knockdown | HT-1080 IDH1 knockdown viability, ATP luminescence, 48 h | Potency, µM (doses to about 46.1 µM), for the others: at the top dose activity, negative = toxicity, usual class: cytotoxic | actives 2% (n = 360,000) | AID 686971;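 further: potency means the concentration at half of the fitted maximal effect; 0% = DMSO wells and -100% = cell-free medium wells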
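Viability of IDH1-knockdown HT-1080 fibrosarcoma cells was assessed by CellTiter-Glo after 48 h at 37 °C with titrated compound; concentration-effect curves were classified by fit quality and response size.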
KB-V1 MDR tox – KB-V1 MDR subline cytotoxicity; KB-V1 MDR cells viability, CellTiter-Glo, 72 h; Potency, µM (doses to about 46.1 µM), hits mostly cytotoxic; actives 3.4% (n = 400,000); AID 1347076; further: potency means the concentration at half of the fitted maximal effect; nearly all actives have a fitted effect of over 60% in size
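KB-V1 cells (P-gp-expressing MDR subline of KB-3-1) in phenol-red-free DMEM with 10% FBS were exposed to library compounds over a concentration series for 72 h at 37 degrees C. Viability read by CellTiter-Glo luminescence; concentration-effect curves fitted after normalization.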
IL1B secr inh – inflammasome signaling inhibition, IL-1 beta readout. AID 743279. actives 4.7% (n = 360,000). THP-1 LPS/ATP IL-1B secretion, AlphaLISA, 16 h; hits give low values. activity change, % at 57.5 µM; in the data active means activity change below about -50%; inconclusive means mostly about -30% to -49%
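Secreted IL-1B measured by AlphaLISA bead assay after 16 h compound exposure of THP-1 cells; compounds (final up to 57.5 uM) added 1 h before LPS (250 ng/mL) and ATP (1.25 mM) stimulation; lower signal means less secretion.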
Active calls of the source: *; i = inactive; ? = inconclusive; . = no result shown; ! = not active in a repeat; [ ] = remark or other dose. Unless noted, the call rests on the fitted dose curve; in most records, active means well fitted curve in the direction sought with a large enough effect; inconclusive means small, poorly fitted or top-dose-only effect, or another doubt; inactive means no such curve, though single readings can be large; an effect the other way counts as inactive or inconclusive. Unless noted, on the % scale 0 is the no-effect control and ±100 the full control effect.

SMILES	HT1080NT lethal	KB-3-1 tox	HT1080 IDH1KD tx	KB-V1 MDR tox	IL1B secr inh
Cc1cccc(-c2noc(-c3cccnc3NCc3ccccc3Cl)n2)c1	.	i	.	i	.
CCOC(=O)NC(=O)/C(N=Nc1cccc(C(F)(F)F)c1)=C(\C)O	-0.3%	i	1.1%	i	20.4
CC(C)c1cccc(C(C)C)c1NC(=O)CCl	1.6%	?	-4.7%	?	-82.5*
O=C(Nc1ccc(Cl)c(Cl)c1)c1cccc(S(=O)(=O)NCc2cccnc2)c1	7.31µM*	i	23.1µM*	i	-82.2*
Cn1cc(CNCc2cn[nH]c2-c2ccc(F)cc2)c(-c2ccc3c(c2)OCCO3)n1	3.7%	i	-0.3%	i	-8.3
CCOc1ccc(S(=O)(=O)N(C(=O)c2ccco2)c2cc3sc(=O)oc3c3ccccc23)cc1	?	i	-27.0%	?	-94.8*
Cc1cc(-c2nnc3n2N=C(c2ccc(-c4ccccc4)cc2)CS3)n[nH]1	23.1µM*	?	?	i	-62.4*
COc1ccc(CCN2CCC(CNC(=O)c3cnn(-c4ccccc4)c3C3CCN(C(=O)OC(C)(C)C)CC3)CC2)cc1	.	16.4µM*	.	?	.
CCN(CC)S(=O)(=O)c1ccc(OC)c(NC(=O)COc2ccc3c(C)cc(=O)oc3c2)c1	4.4%	i	-0.4%	i	10.1
O=C1C=C(c2ccc(Cl)c(C(F)(F)F)c2)C[C@@H](c2ccc3c(c2)OCO3)C1	-6.9%	i	-4.8%	i	-12.5
CCCCC1SC(N)=NC1=O (stereo not drawn)	8.2%	i	14.0%	i	-10.7
CC(=O)Oc1ccccc1C(=O)NC(C)CCc1ccccc1 (stereo not drawn)	-15.7%	i	-14.8%	i	-71.9*
N#Cc1cccc(C2CC(OCCF)=CC(=O)O2)c1 (stereo not drawn)	14.0%	i	14.3%	i	-6.5
CCOc1ccc(NC(=O)CC2C(=O)N(c3ccccc3)C(=O)N2CCc2cccs2)cc1 (stereo not drawn)	-6.6%	i	-1.0%	5.8µM*!	-8.4
CCOC(=O)C1(Cc2ccccc2)CCN(Cc2cccc3c2OCO3)CC1	-2.6%	i	2.6%	?	-52.9*
Cc1ccc(S(=O)(=O)Nc2ccc(N3CCN(C)CC3)nc2)cc1	0.0%	i	-3.1%	i	-64.6*
COc1ccc(Cn2cccc(NC(=O)Nc3cccc(C#N)c3)c2=O)cc1	-6.9%	i	-13.3%	4.11µM*	-12.7
CN(C)c1ccc(N/C=C/C(=O)c2ccccc2)cc1	8.91µM*	i	?	?	-10.7
Cc1ccc(S(=O)(=O)/N=C(\Sc2ccccc2)c2ccccc2)cc1	25.9%	i	-24.6%	i	-50.4*
COc1cc(C(C(=O)NC2CCCCC2)N(Cc2cccs2)C(=O)Cc2c[nH]c3ccccc23)cc(OC)c1OC (stereo not drawn)	-18.7%	?	-13.5%	16.4µM*	-23.2
O=C(O)c1cccc(-n2nc(-c3ccc(Cl)c([N+](=O)[O-])c3)c3ccccc3c2=O)c1	-10.4%	i	-26.6%	?	-69.0*
Cc1ccc2ncnc(Nc3cccc([N+](=O)[O-])c3)c2c1	11.5%	i	3.9%	i	-5.1
CC(C)c1cccc(C(C)C)c1NC(=O)CNCC(O)c1ccccc1 (stereo not drawn)	-0.7%	i	14.7%	i	-26.6
CCOc1ccc(NC(=O)Nc2ccccc2SC)cc1	-22.3%	?	-23.5%	?	?
COc1ccc(-n2c(COc3ccccc3)n[nH]c2=S)cc1	2.4%	i	1.9%	i	23.4
SMILES	HT1080NT lethal	KB-3-1 tox	HT1080 IDH1KD tx	KB-V1 MDR tox	IL1B secr inh
COc1cc2c(c(OC)c1OC)C(=O)CC2	0.0%	i	3.7%	i	10.7
O=C(Nc1ccc2ccccc2c1)Nc1nnc(-c2cccnc2)s1	.	?	.	i	.
Cc1ccc(C)c(-c2[nH]ncc2CN2CCCC(CO)(Cc3ccccc3C)C2)c1 (stereo not drawn)	?	i	?	?	-79.8*
CCOC(=O)C1(Cc2ccccc2)CCN(Cc2ccc(C)s2)CC1	-17.4%	i	-28.8%	?	-25.8
Cc1ccccc1Cn1c(=O)n(CCCCC(=O)NCc2ccccc2Cl)c(=O)c2ccccc21	.	i	.	i	.
CN(Cc1ccccc1)CC(O)COc1ccc(CNCCc2cccnc2)cc1 (stereo not drawn)	0.0%	i	-1.1%	i	0.0
CCOC(=O)C1CCCN(CC(=O)N2CCCc3c2c(=O)oc2ccc(OCc4ccccc4)cc32)C1 (stereo not drawn)	.	i	.	i	.
CCCCCCN1C[C@H](n2cc(-c3ccc(F)cc3)nn2)[C@@H](O)C[C@@H]1c1ccc(Cl)cc1	?	?	?	?	-104.4*
CCOC(=O)c1c(C)[nH]c(C(=O)N/N=C/c2ccc(OC)c(OC)c2)c1C	14.2%	?	?	i	15.5
O=C1CC(C(=O)N2CCN(Cc3ccccc3)CC2)CN1Cc1ccccc1 (stereo not drawn)	5.6%	i	5.4%	i	-0.5
O=C(Nc1ccncc1)Nc1cccc(C(F)(F)F)c1	7.3%	i	-8.8%	i	-2.3
O=C1NC[C@H](Cc2ccccc2)N(C[C@H]2CCCN2C[C@H](Cc2ccccc2)N2C[C@H](Cc3ccc(O)cc3)N(CCc3ccccc3)C(=O)C2=O)C1=O	-22.9%	i	?	i	-52.4*
CCC(=O)N(C1=C(NC)C(=O)c2ccccc2C1=O)C(C)C	4.61µM*	2.59µM*	9.2µM*	?	132.9
Cn1nc(C(F)(F)F)c(/C=N/OC(=O)c2ccccc2)c1SCc1ccccc1Cl	?	?	?	11.6µM*	?
CC(C)C[C@H](NC(=O)OC(C)(C)C)C(=O)N[C@@H](CO)[C@H](O)[C@@H]1C[C@@H]1C(=O)NC1CC1	8.5%	i	11.8%	i	9.9
COc1cc2c(cc1OC)CN(c1ccc(C(F)(F)F)cn1)CC2	?	i	?	?	-90.0*
COc1ccc(N2C(=S)NC3N2C(=S)NC3(C)c2ccccc2)cc1 (stereo not drawn)	16.4µM*	?	11.6µM*	i	-22.8
Cc1ccc(S(=O)(=O)N2C[C@H]3n4c(=O)ccc(=O)n4C[C@H](OC(=O)NCc4ccccc4)[C@@]3(O)C2)cc1	?	i	?	i	0.0
O=C1NC(c2ccccc2)=C(c2nc3ccccc3s2)C(c2ccc(O)cc2)N1 (stereo not drawn)	7.94µM*	i	5.62µM*	?	-4.9
Cc1ccccc1NC(=S)N/N=C/c1ccc(O)cc1O	?	?	10.3µM*	i	71.7
COc1ccc(C(NC(=O)C2CCN(CCOc3ccc(Cl)cc3Cl)CC2)c2cccs2)cc1 (stereo not drawn)	-22.6%	?	?	?	-21.5

Compound activity (PubChem BioAssay)
